Unmarked numbers belong to inactive results. Entries that show only a call come without a potency. The source made the active and inactive calls. Calls come from the whole dose curve; as a rule, active = well fitted curve in the direction sought with a large enough effect in the repeat runs; inconclusive = weak or mixed curves; inactive = flat fitted curve, though single readings scatter.

This assay in a line: qHTS assay to test for compound auto fluorescence at 460 nm (blue) in HepG2 cell free culture (AID 720685). As to conditions: Cell-free culture medium, blue autofluorescence 405/460 nm; series mostly up to 91.3 µM. An excerpt:
U.S. Tox21 Program National Center for Advancing Translational Sciences [NCATS] NIH Chemical Genomics Center [NCGC] U.S. Environmental Protection Agency [EPA] National Institutes of Environmental Health Sciences [NIEHS] National Toxicology Program [NTP] U.S. Food and Drug Administration [FDA] Tox21 Assay Overview: Compound auto fluorescence often interferes with screening of the compound library against various biological targets and signaling pathways. Some of these compounds may have fluorophoric properties. Such properties may interfere with the assay outputs resulting in false positives and/or negatives. To decrease such complications and ensure the compound activities are relevant in terms of biological response, the Tox21 10K compound library was screened for auto fluorescence. From the fluorophores used as reporter signals in our screening assays, the auto fluorescence equivalencies of compounds against three fluorophores have been evaluated: Triamterene, Fluorescein and Rose Bengal sodium for blue, green and red fluorescence, respectively. The fluorescence intensities were measured using Excitation/Emission wavelengths at 405/460nm, 485/535nm and 540/590nm for blue, green and red labels, respectively. This assay includes the blue fluorescence data.
Tox21 Assay Protocol Summary: 5 uL of culture medium (MEM containing 10% FBS) per well was dispensed into black wall/clear bottom 1536-well plates using a Multidrop Combi Dispenser (ThermoFisher Scientific, Waltham, MA). After 23 nL compound or DMSO vehicle was transferred into assay plate by a pintool work station (Kalypsys, San Diego, CA), fluorescence intensities in the assay plates were measured by an Envision (PerkinElmer, Shelton, CT) plate reader using three labels for measuring blue, green and red fluorescence at […] 460, 535 and 590nm respectively.
(In qHTS, concentration-response curves come from the screen itself.)
As to `N#[N+]c1ccc2c(S(=O)(=O)[O-])cccc2c1O`, the Potency entry was “inactive”.
In the case of `C=CC(C)(CCC=C(C)C)OC(=O)CC(C)C` (stereo not given), the Potency result was “inactive”.
For the compound `CCC1(CO)COCOC1`, the Potency entry is “inactive”.
For the compound `O=C1c2ccccc2C(=O)C1(O)O`, the Potency result is “inactive”.
The same measure, in the same setting: then `CCN(CC)CCNC(=O)COc1ccc(OC)cc1`, with “inactive”; and `COc1ccccc1Oc1c(NS(=O)(=O)c2ccc(C(C)(C)C)cc2)nc(-c2ncccn2)nc1OCCO`, with “inactive”.
On the same count and under the same terms, then `N#CCCN(CCO)CCO`, with “inactive”; and `CC(CN(C)C)C(C)(O)Cc1ccc(Cl)cc1` (stereo not given), with “inactive”.
Same read-out and setting: then `CCOC(=O)c1ccc(I)cc1`, with “inactive”; and `CC[C@]1(O)C[C@H]2CN(CCc3c([nH]c4ccccc34)[C@@](C(=O)OC)(c3cc4c(cc3OC)N(C=O)[C@H]3[C@@](O)(C(=O)OC)[C@H](OC(C)=O)[C@]5(CC)C=CCN6CC[C@]43[C@@H]65)C2)C1`, with “inactive”.
For `CCCCCCCCC(CCCCCC)C(=O)O` (stereo not given), the Potency result was “inactive”.
With `O=C(OCC(O)CO)c1ccccc1Nc1ccnc2cc(Cl)ccc12` (stereo not given), the fluorescence, % of fluorescent control is 0.0675% [at 18.6 µM].
For `Nc1ccc(N=Nc2ccccc2)c(N)c1`, the Potency result is “inactive”.
Still for that read-out and setting: then `CCCCCCC(C)(C)C(=O)O`, with “inactive”; and `CCCCCC[C@@H](O)C/C=C\CCCCCCCC(=O)OCC(O)CO` (stereo not given in full), with “inactive”; and `C=Cc1ccc(S(=O)(=O)O)cc1`, with “inactive”.
Still for that read-out and setting: then `CCCCCC#CC(=O)OC`, with “inactive”.
Turning to `NC1[C@H]2CN(c3nc4c(cc3F)c(=O)c(C(=O)O)cn4-c3ccc(F)cc3F)C[C@@H]12` (stereo not given in full), the Potency result was “inactive”.
Same read-out and setting: then `NNC(=O)CP(=O)(c1ccccc1)c1ccccc1`, with “inactive”; and `CN(C)CCN1C(=O)c2ccccc2N(C)c2ccccc21`, with “inactive”; and `CO/N=C(/C(=O)N[C@@H]1C(=O)N2C(C(=O)O)=C(COC(N)=O)CS[C@H]12)c1ccco1`, with “inactive”.
Turning to `CC1CC(C)C(=O)C1=O` (stereo not given), the Potency entry was “inactive”.
Still for that read-out and setting: then `CCCCCCCC/C=C\CCCCCCCCO`, with “inactive”; and `CCOC(=O)[C@H](CCc1ccccc1)N[C@@H](C)C(=O)N(CC(=O)O)C1Cc2ccccc2C1`, with “inactive”; and `CN1CCCC(n2nc(Cc3ccc(Cl)cc3)c3ccccc3c2=O)CC1` (stereo not given), with “inactive”.
On the same count and under the same terms, then `Clc1cc(Cl)nc(Cl)n1`, with “inactive”; and `COc1cc(C(=O)NCCCCCC(=O)O)cc(OC)c1OC`, with “inactive”.
Still for that read-out and setting: then `CC(O)c1ccccc1` (stereo not given), with “inactive”; and `O=C(Nc1cccc2c(=O)cc(-c3nn[nH]n3)oc12)c1ccc(OCCCCc2ccccc2)cc1`, with “inactive”.
For the compound `Oc1cccc(O)c1O`, the Potency entry was “inactive”.
The same measure, in the same setting: then `N#CCc1ccc(Cl)cc1Cl`, with “inactive”.
For `CCOc1ccc(Cc2nccc3cc(OCC)c(OCC)cc23)cc1OCC`, the fluorescence, % of fluorescent control is -0.0254% [at 18.6 µM].
With `CCCCCCCCCI`, the Potency result was “inactive”.
As for `O=c1c(O)c(-c2ccc(O)cc2)oc2cc(O)cc(O)c12`, the Potency result is “inactive”.
Regarding `CN(C(=O)CN(CCO)CC(=O)N(C)C(C)(C)Cc1ccccc1)C(C)(C)Cc1ccccc1`, the fluorescence, % of fluorescent control is -0.036% [at 18.6 µM].
`CC1CC(OC(=O)C(O)c2ccccc2)CC(C)(C)N1C` (stereo not given): the Potency entry is “inactive”.
The same measure, in the same setting: then `C1C[C@@H]2[C@H]3CC[C@H](C3)[C@@H]2C1`, with “inactive”.
The same measure, in the same setting: then `Nc1cccc2c1CN(C1CCC(=O)NC1=O)C2=O` (stereo not given), with “inactive”; and `O=C1c2ccccc2C(=O)c2c(O)c(O)cc(O)c21`, with “inactive”.
Regarding `CCCC(C(=O)OCCN(CC)CC)(c1ccccc1)c1ccccc1`, the Potency result was “inactive”.

Values taken from PubChem BioAssay (Tox21).
